Assay results from PubChem BioAssay (Tox21).
Values joined by “and” are separate entries in the source; they are usually repeats but may differ in a detail not shown here. Equal entries are not always repeated. Records with an inconclusive call do not appear. Entries that show only a call come without a potency. Active and inactive are the calls of the source. The call rests on the fitted dose curve; in most records, active means well fitted curve in the direction sought with a large enough effect in the repeat runs; inconclusive means weak or mixed curves; inactive means no such curve, though single readings can be large; an effect the other way counts as inactive or inconclusive.

Experiments:
[1] = qHTS assay to identify small molecule antagonists of the glucocorticoid receptor (GR) signaling pathway - cell viability counter screen (AID 720693); further: nearly all actives have a fitted effect of over 55% in size
[2] = qHTS assay for identifying genotoxic compounds that show differential cytotoxicity against isogenic chicken DT40 cell lines with known DNA damage response pathways - wild type cell line (AID 743012); further: nearly all actives have a fitted effect of over 60% in size; further: potency means the concentration at half of the fitted maximal effect
Outline: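 First, wild type DT40 cells were plated at 300 per well and equilibrated about 0.5 h at 37 C/5% CO2. Next, compounds in DMSO were added and exposure lasted 40 h. Finally, CellTiter-Glo was added for 30 min at room temperature and luminescence recorded.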

[3] = qHTS assay for identifying genotoxic compounds that show differential cytotoxicity against isogenic chicken DT40 cell lines with known DNA damage response pathways - Rev3 mutant cell line (AID 743014); further: nearly all actives have a fitted effect of over 55% in size; further: potency means the concentration at half of the fitted maximal effect
[4] = qHTS assay for identifying genotoxic compounds that show differential cytotoxicity against isogenic chicken DT40 cell lines with known DNA damage response pathways - Rad54/Ku70 mutant cell line (AID 743015); further: nearly all actives have a fitted effect of over 60% in size; further: potency means the concentration at half of the fitted maximal effect
[5] = qHTS assay to identify small molecule antagonists of the androgen receptor (AR) signaling pathway - cell viability counter screen (AID 743033; further: nearly all actives have a fitted effect of over 45% in size)
[6] = qHTS assay to identify small molecule antagonists of the androgen receptor (AR) signaling pathway using the MDA cell line - cell viability counter screen (AID 743041; further: nearly all actives have a fitted effect of over 45% in size)
Outline: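 Cells were plated at 3,000 per well and left 5 h. Compounds in DMSO were then pinned in, followed by R1881. After 16 h at 37C, CellTiter-Fluor fluorescence gave viability.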

Compound	Potency [1]	Potency [2]	Potency [3]	Potency [4]	Potency [5]	Potency [6]
COC(=O)C(C)(C)C	inactive	inactive	inactive	inactive	inactive	inactive
Cc1cc(C)c(C)c(O)c1	inactive	inactive	inactive	inactive	inactive	inactive
CCOC(C)OCC	inactive	inactive	inactive	inactive	inactive	inactive
CC(=O)c1cccnc1	inactive	inactive	inactive	inactive	inactive	inactive
Cc1c(-c2cccnc2)c2ccccc2n1CCCCC(=O)O	inactive	inactive	30.6 µM (active)	inactive	inactive	inactive
CC1(C)C(=O)NC(=O)N1CO	inactive	inactive	inactive	inactive	inactive	inactive
C=Cc1ccc(C=C)cc1	inactive	inactive	inactive	inactive	inactive	inactive
C=C[Si](OCC)(OCC)OCC	inactive	inactive	inactive	inactive	inactive	inactive
CCCCCCCCCCCCSC#N	inactive	inactive	inactive	inactive	inactive	inactive
Nc1nc(Cl)nc2c1ncn2[C@H]1C[C@H](O)[C@@H](CO)O1	inactive	13.3 nM (active) and 1.9 nM (active)	16.8 nM (active) and 1.7 nM (active)	21.1 nM (active) and 2.7 nM (active)	inactive	inactive
O=C(O)c1cccnc1Nc1cccc(C(F)(F)F)c1	inactive	inactive	inactive	inactive	inactive	inactive
C1=COCCC1	inactive	inactive	inactive	inactive	inactive	inactive
CC(C)CCCCCOC(=O)CS	inactive	61.1 µM (active)	54.5 µM (active)	54.5 µM (active)	inactive	inactive
O=Cc1ccc(Cl)c([N+](=O)[O-])c1	inactive	4.33 µM (active)	4.33 µM (active)	3.06 µM (active)	inactive	inactive
Clc1cc(Cl)c2c(c1)N=C1CCCCCN1C2	inactive	13.3 µM (active)	8.41 µM (active)	13.3 µM (active)	inactive	inactive
CCC(=O)O[C@@H]1C[C@H]2CC[C@]1(C)C2(C)C	inactive	inactive	inactive	inactive	inactive	inactive

Compound	Potency [1]	Potency [2]	Potency [3]	Potency [4]	Potency [5]	Potency [6]
CC(=O)Nc1ccccc1O	inactive	inactive	inactive	inactive	inactive	inactive
CCn1nc(Cc2ccccc2)cc1C1CCN(C[C@H]2C[C@H](N(C)[C@@H](C(=O)O)C(C)C)C[C@@H]2c2cccc(F)c2)CC1	inactive	61.1 µM (active)	61.1 µM (active)	24.3 µM (active)	inactive	inactive
CC(C)(C)N	inactive	inactive	inactive	inactive	inactive	inactive
O=C1C=CCCC1	inactive	inactive	inactive	inactive	inactive	inactive
Cc1cccc(C)c1NC(=O)CN1CCCC1	inactive	inactive	inactive	inactive	inactive	inactive
C=CC(C)CCC=C(C)C (configuration not stated)	inactive	inactive	inactive	inactive	inactive	inactive
C1CCN(CN2CCCCC2)CC1	inactive	inactive	inactive	inactive	inactive	inactive
CC1(C)CC(=O)CC(C)(C)N1	inactive	inactive	inactive	inactive		inactive
O=C(O)CCc1nc2ccccc2[nH]1	inactive	inactive	inactive	inactive		inactive
CCC(C)C1N=C(C)C(C)S1 (configuration not stated)	inactive	inactive	inactive			inactive
CC(C)CCCCCCCOC(=O)c1ccc(C(=O)OCCCCCCCC(C)C)c(C(=O)OCCCCCCCC(C)C)c1	inactive	inactive	inactive	inactive		inactive
CC1(C)CC(O)CC(C)(C)N1[O]	inactive	inactive	inactive	inactive		inactive
c1ccc(CCNc2nc(-c3ccccc3)cs2)cc1	inactive	29.8 µM (active)	29.8 µM (active)	33.5 µM (active)		inactive
CC(C)(O)C(=O)O	inactive	inactive	inactive	inactive		inactive
CC(CN=Cc1ccccc1O)N=Cc1ccccc1O (configuration not stated)	inactive	inactive		inactive	inactive	inactive
CCC(C)CCCC(C)(C)O (configuration not stated)	inactive	inactive	inactive	inactive		inactive
